# Experimental data reported in ChEMBL document CHEMBL3988442, “University of Dundee, Small-Polar-MMV Screening Library” (2021).
# The whole screen tested about 48,000 compounds, of which about 13,000 (27%) showed an effect of 50% or more. The list shows a part of the results.
# Tested on: Wolbachia pipientis
# Experiment: Anti-Wolbachia Cell-Based Screen
# Format: functional
# Set-up: scale not given: in the data most compounds retested in dose-response had high values
# Settings: 5 µM
row,SMILES,Percent Effect [%]
1,Cl.O=C1C(NCc2ccc3c(c2)CCO3)CCN1Cc1ccccc1 (stereo not given),-4.636
2,CC(C)NC(=O)c1nc2c(s1)CCCN2C(C)C,3.81
3,Cc1nonc1C1CCCN1C(=O)c1cc2n(n1)CCCNC2 (stereo not given),-3.031
4,Cc1nc(C2CCCN2C(=O)CCCOc2ccccc2C)no1 (stereo not given),3.026
5,CCOC(=O)C(CO)NC(=O)CCc1cccc(OC2CCCC2)c1 (stereo not given),-6.497
6,COc1c(F)cc(NC(=O)NCc2nncn2C2CC2)cc1F,-0.8393
7,COCCN1CCC2(CC1)CC(NCc1ccc(C)s1)c1ccccc12.O=C(O)C(F)(F)F.O=C(O)C(F)(F)F (stereo not given),109.1
8,COCCc1noc(CN(C)C2CCCN(c3ccc(C)nn3)C2)n1 (stereo not given),-2.157
9,CCn1cc(CN2C[C@H]3CC[C@@H]2CN(C(=O)c2cnccn2)C3)cn1,6.074
10,Fc1cccc(-c2nc(CN3CCCCC3Cn3cncn3)co2)c1 (stereo not given),-6.024
11,Cn1ccc(C2CCCCN2C(=O)c2cccc(-n3cccn3)c2)n1 (stereo not given),-0.8494
12,Cc1cnc(N2Cc3cnn(Cc4ccc(F)cc4)c3C2)nc1N(C)C,15.57
13,Cc1ccc(NC2CCN(C(=O)Cc3csc(C)n3)CC2)nn1,1.97
14,C/C=C(/C)C(=O)NS(=O)(=O)c1ccc(C(F)(F)F)cc1,-1.888
15,Cc1c(C(=O)NC2(C#N)CCSC2)cnn1-c1ccccc1Cl (stereo not given),-17.58
16,COc1cc(Cl)cc(C(=O)N2CCC3(CC2)CNC(=O)C3)c1,-6.802
17,Cc1cnn(C2CN(Cc3nc(C(C)(C)C)no3)C2)c1,-1.752
18,CCCN(C(=O)c1cnns1)C1CCCN(Cc2ccccc2)C1 (stereo not given),20.84
19,Cc1ncsc1C(=O)N(C)Cc1cccc(Cl)c1,-11.93
20,Cc1cc(C(=O)NCc2ccccc2CN(C)Cc2ccco2)on1,21.5
21,O=C(c1n[nH]c(=O)c2ccccc12)N1CCCCC1c1ccn[nH]1 (stereo not given),-2.968
22,CC(C)CN1CCc2[nH]nc(C(=O)N3CCCC3)c2C1.O=C(O)C(F)(F)F,26.25
23,Cc1nn(-c2ccccn2)c(C)c1[C@@H]1C=C[C@@H](NC(=O)NC(C)C)C1,4.559
24,Cc1cc(NC(=O)NCCc2ccccc2)n(C)n1,-5.779
25,O=S1(=O)COCCN1Cc1ccc(F)c(F)c1,115.2
26,Cc1nn(C)c(Cl)c1C1CCCN1C(=O)c1ccnn1C (stereo not given),108
27,CNc1nc(C)cc(N2CCC(C(=O)O)(n3ccc(C(C)C)n3)CC2)n1,-25.68

row,SMILES,Percent Effect [%]
1,CCCn1cc(C(=O)N2CCOC(c3nc(-c4cccs4)no3)C2)cn1 (stereo not given),93.77
2,CCOC(=O)c1c(NC(=O)CN2CCN(C(C)=O)CC2)sc(C)c1C,112.4
3,Cc1nsc(NC(=O)NC2(CN3CCOCC3)CCCC2)n1,-3.665
4,O=C(c1ccnn1-c1ccc2ccccn12)N1CCOCC1,95.26
5,COc1ccc(Cc2ncc3c(n2)CN(C(=O)CN(C)C)C3)cc1,-15.7
6,Cc1cccc(CNCc2ccc(NC(=O)NC(C)C)cc2)c1,97.74
7,O=C(NCC(O)c1ccoc1)Nc1c(F)cccc1F (stereo not given),35.5
8,COC(=O)CCN1CCCC1c1ccccc1Cl (stereo not given),-1.683
9,COCCn1cnnc1CN(C)c1nc(N)nc2c1CCCC2,15.13
10,CC[C@H](C)Nc1nccc(-c2cnc3sc(C)c(C)n3c2=O)n1,-3.163
11,CCc1nn(C)c(Cl)c1CN1C[C@@H](NC(=O)N(C)C)[C@H](C(C)C)C1,3.461
12,Cc1cc(C)n(NC(=O)c2ccccc2C)c(=O)c1,92.68
13,O=C(c1cccs1)N1CCC2(CC1)CCN(S(=O)(=O)C1CC1)CC2,97.11
14,Cc1noc(C)c1CN(C)Cc1csc(-c2ccc(C(C)C)cc2)n1,-1.572
15,CCn1cc(S(=O)(=O)N2CCCCCC2c2cc(C)no2)cn1 (stereo not given),176.5
16,O=C(O)C(F)(F)F.c1cnc(N2CC3(CCN(C4CCOCC4)CC3)c3ccccc32)nc1,5.791
17,CCOc1ccc(S(=O)(=O)NCCc2ccc(N(C)C)cc2)cc1F,9.493
18,N[C@@H]1CCN(Cc2cccc(N3CCOCC3)c2)C[C@H]1O,-37.83
19,CCN1CCC(NC(=O)CN2CCCCC2Cn2cc(C)cn2)CC1 (stereo not given),7.683
20,CCOc1ccccc1CC(=O)N1C[C@H](C2CC2)[C@@H](N)C1,104.9
21,O=C(c1ccoc1)N1CCc2c(COCC3CC3)cncc2C1,-80.75
22,Cc1cc(CN2CCN(S(C)(=O)=O)CC(C(=O)N(C)C)C2)no1 (stereo not given),130.4
23,CSc1ccc(C(=O)N(c2ccc(F)cn2)C2CCOCC2)o1,4.022
24,COc1cccc(-c2n[nH]cc2C(=O)NC(C)c2nc(C(C)C)no2)c1 (stereo not given),-2.83
25,O=C(O)C(F)(F)F.O=C(c1ccc[nH]1)N1CC[C@@H](OCC2CC2)[C@@H]1Cc1cccnc1,9.663
26,CO[C@H]1CN(Cc2ccccc2F)C[C@@]12CCCO2,78.59
27,Cc1ccccc1C(=O)N1CCOC2(CNCCOC2)C1 (stereo not given),-17.32

row,SMILES,Percent Effect [%]
1,Cc1nc(C)c(CCN2CCC(Oc3ccccc3F)CC2)s1,-50.47
2,O=C(O)c1cccnc1CN1CCCCC1CCc1cccs1 (stereo not given),113
3,O=C(NCC1CC1)C1CCC2(CCN(C(=O)c3cccnc3)CC2)O1.O=C(O)C(F)(F)F (stereo not given),93.2
4,O=S(=O)(Cc1nc(C2CC2)no1)c1cc(F)ccc1F,-10.78
5,CC1(c2ccccc2)CCCN(Cc2cncn2C2CC2)C1 (stereo not given),-17.5
6,COc1ncccc1C(=O)N1CCc2c(ncnc2N2CCOCC2)C1,105
7,Cc1cc(CN2CCCC2)cc(Oc2ccc3c(c2)CC(CN)O3)c1 (stereo not given),4.792
8,CC(=O)N[C@@H]1CN(C(=O)c2cnccn2)C[C@H]1c1ccc(C)cc1,4.61
9,CCN(CCO)Cc1cn(-c2cccc(F)c2)nc1-c1ccc(C)o1,11.71
10,Cc1nnc(NCC(c2ccco2)N2CCCCC2)c(C#N)c1C (stereo not given),-2.88
11,CCCc1n[nH]cc1C(=O)N1CCC(c2nccn2CCOC)CC1,-3.808
12,CNC(=O)CC1CCN(Cc2nc(-c3cccc(Cl)c3)oc2C)CC1,-0.6077
13,Cc1noc(C)c1C(C)NC(=O)N1CCN(c2cccs2)CC1 (stereo not given),5.123
14,c1ccc(OCCN2CCC(n3cncn3)CC2)cc1,93.12
15,CCN(CC)S(=O)(=O)NCCc1cc(C)ccc1OC,2.679
16,CO[C@H]1CN(Cc2ccccc2F)[C@@H]2CCCO[C@H]12,2.761
17,CCc1ccc(NC(=O)c2cnc(N3CCN(C)CC3)nc2C)cc1,0.5656
18,CC(C)c1cc(NCC2(CO)CCCC2)ncn1,7.781
19,Cc1ncsc1CCN1CCC(N(C)Cc2ncc(C(C)C)o2)C1 (stereo not given),-3.966
20,Cc1nc(C(=O)N(C)C2CC(=O)N(Cc3ccccc3)C2=O)cs1 (stereo not given),-12.75
21,O=C(Nc1ccccc1)c1cccc(S(=O)(=O)NC[C@@H]2C[C@H](F)CN2)c1,3.3
22,CCC(=O)N1CCc2[nH]cnc2C12CCN(CC1CCOC1)CC2 (stereo not given),-0.5236
23,OC(c1cccs1)C1CCN(c2ncccn2)CC1 (stereo not given),0.2293
24,COCC(=O)N1CCN(S(=O)(=O)c2cccs2)[C@H]2CS(=O)(=O)C[C@H]21,101.1
25,CC1CCN(C(=O)CN(Cc2ccco2)C2CC2)CC1,16.65
26,O=C(CCCOc1ccc(F)cc1F)N1CCCC(n2cccn2)C1 (stereo not given),132.9
27,COCCN1CCn2cc(CNC(=O)C3CCC3)nc2C1,-2.168

row,SMILES,Percent Effect [%]
1,Cc1cc(C(=O)NC2CCCN(c3ccccc3)C2=O)on1 (stereo not given),-7.232
2,COCc1n[nH]c2c1CN(Cc1ccccn1)C2.O=C(O)C(F)(F)F,-21.53
3,Cc1cnn(C2CN(CC(=O)NCc3ccccn3)C2)c1,0.4192
4,Cc1ccc(F)cc1-n1c(CN(C)S(C)(=O)=O)n[nH]c1=O,117.3
5,CN(Cc1nnc2n1CCC2)S(=O)(=O)c1cc(Br)ccc1Br,5.695
6,Cc1ccc(C(C)(O)CNC(=O)c2sccc2Br)o1 (stereo not given),16.11
7,Cc1c(C(=O)N2CCN(C)[C@@H]3CS(=O)(=O)C[C@@H]32)[nH]c2ccc(F)cc12,22.59
8,COCC1CN(Cc2cccnc2)Cc2nnn(CC3CC3)c21.O=C(O)C(F)(F)F.O=C(O)C(F)(F)F (stereo not given),-2.73
9,Cc1noc(C)c1-c1cccc(C2CN(S(=O)(=O)N(C)C)CCO2)n1 (stereo not given),137.9
10,Cc1cc(F)ccc1S(=O)(=O)N(C)CC(N)=O,-0.8212
11,Cn1ccnc1CN1CCC2(COCCN(S(=O)(=O)C3CC3)C2)C1 (stereo not given),106.3
12,CCN1CCC(NC(=O)Cn2cc(C)c3ccccc32)CC1,-38.76
13,O=C(c1cccnc1O)N1CCC2(CCCO2)CC1,-3.936
14,CC(=O)Nc1ccc2c(c1)CN(C(=O)c1ccco1)CC2,113.8
15,Fc1ccccc1Cc1noc(CN2CCCC(CN3CCCC3)C2)n1 (stereo not given),-1.357
16,CCC(C)N(Cc1ccncc1)Cc1ccc(-n2cccn2)cc1 (stereo not given),-9.551
17,O=C(c1ccc[nH]1)N1CCc2cc(S(=O)(=O)N3CCOCC3)ccc2C1,106.5
18,NC(=O)c1ccc(CN2CCCC(N3CCCC3)C2)cc1 (stereo not given),-7.606
19,Cc1ccc(-c2nc(CNC(C)CCO)[nH]c2-c2ccccn2)cc1 (stereo not given),0.0278
20,COc1c(C2CCCN2C(=O)c2ccco2)c(C)nn1C (stereo not given),-0.9591
21,CCOCc1ncn2c1CN(S(=O)(=O)c1ccc(C)cc1)CC2,1.086
22,COc1ccc(N2CCNC(C(N)=O)C2)cc1 (stereo not given),90.5
23,CC(C)(C)CC(=O)Nc1ncn(CC(=O)NCc2ccccc2)n1,0.2654
24,CCOc1ccc(Cl)c(C(=O)NC(C(N)=O)c2ccccc2)n1 (stereo not given),-8.916
